# The supplement of paper PMC9492666
# Tests used:
# Conditions in all cases: 72 h
# HCC1937 [1] = experiment: relative cell viability, compound + RSL3, vs DMSO (fraction of DMSO control); higher = less growth inhibition
# MDA-MB-231 [2] = experiment: as above
# HCC1937 [3] = experiment: relative cell viability, compound alone, vs DMSO (fraction of DMSO control); higher = less growth inhibition
# MDA-MB-231 [4] = experiment: as above
# HCC1937 [5] = experiment: relative cell viability, compound + erastin, vs DMSO (fraction of DMSO control); higher = less growth inhibition
# MDA-MB-231 [6] = experiment: as above
# 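For relative cell viability, compound + RSL3, vs DMSO in this document: breast cancer cell viability read out with the CCK-8 kit after co-treatment of each compound with the ferroptosis inducer RSL3.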
# 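For relative cell viability, compound + erastin, vs DMSO in this document: viability read by CCK-8 kit in 96-well plates, part of a combination screen pairing lipid-metabolism-targeting compounds with erastin.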
# 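For relative cell viability, compound alone, vs DMSO in this document: viability read out with the CCK-8 kit in 96-well plates, screening a set of 303 compounds acting on lipid metabolism targets.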
structure (smiles),measurement,setting,value
C[C@@H]1C(=O)O[C@H]2[C@H](O)[C@@]34O[C@@H]5OC(=O)[C@H](O)[C@@]56[C@H](C(C)(C)C)[C@H](O)C(OC3=O)[C@]64[C@@]12O (some centres undefined) [Ginkgolide C] + COC(=O)c1ccc([C@H]2c3[nH]c4ccccc4c3C[C@H](C(=O)OC)N2C(=O)CCl)cc1 [RSL3],relative cell viability,HCC1937 [1],0.699
same,relative cell viability,MDA-MB-231 [2],0.692
CCc1c(C(=O)C(N)=O)c2c(OCC(=O)O)cccc2n1Cc1ccccc1 [Varespladib] + COC(=O)c1ccc([C@H]2c3[nH]c4ccccc4c3C[C@H](C(=O)OC)N2C(=O)CCl)cc1 [RSL3],relative cell viability,HCC1937 [1],0.449
same,relative cell viability,MDA-MB-231 [2],0.574
O=C(Oc1ccc([N+](=O)[O-])cc1)N1CCN(Cc2cccc(Oc3ccccc3)c2)CC1,relative cell viability,HCC1937 [3],0.79
same,relative cell viability,MDA-MB-231 [4],0.782
CCC1=N[C@H]2C[C@@]3(C(=O)N(OC)c4ccccc43)[C@H]3CC1[C@@H]2CO3 [Humantenmine],relative cell viability,HCC1937 [3],0.922
same,relative cell viability,MDA-MB-231 [4],0.978
CN(C(=O)n1cnc(-c2ccc[n+]([O-])c2)c1)C1CCCCC1 + CCOc1ccccc1-n1c(C(C)N2CCN(C(=O)COc3ccc(Cl)cc3)CC2)nc2ccccc2c1=O [erastin],relative cell viability,HCC1937 [5],0.427
same,relative cell viability,MDA-MB-231 [6],0.613
C[C@@H]1C(=O)O[C@H]2[C@H](O)[C@@]34O[C@@H]5OC(=O)[C@H](O)[C@@]56[C@H](C(C)(C)C)[C@H](O)C(OC3=O)[C@]64[C@@]12O (some centres undefined) [Ginkgolide C],relative cell viability,HCC1937 [3],1.15
same,relative cell viability,MDA-MB-231 [4],1.08
CC(C)=CCC[C@](C)(O)[C@H]1CC[C@]2(C)[C@@H]1[C@H](O)C[C@@H]1[C@@]3(C)CC[C@H](O)C(C)(C)[C@@H]3[C@@H](O[C@@H]3O[C@H](CO)[C@@H](O)[C@H](O)[C@H]3O)C[C@]12C [Ginsenoside Rh1] + CCOc1ccccc1-n1c(C(C)N2CCN(C(=O)COc3ccc(Cl)cc3)CC2)nc2ccccc2c1=O [erastin],relative cell viability,HCC1937 [5],0.679
same,relative cell viability,MDA-MB-231 [6],0.663
